Compound activity deposited in PubChem BioAssay by several laboratories.
Hits are enriched below; roughly 4.7% of the tested compounds scored in any of these assays.
HSF-1 act: increases HSF-1 driven luciferase reporter signal; NIH3T3-HGL HSF-1 luciferase reporter, MG132, 8 h; 100% = twice DMSO control signal; activation, % at 9 µM; 300,000 tested, 1.7% active;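 active = mean replicate activation of at least 50% with a set share of replicates each reaching 50%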;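 also: 0% = median of the neutral control wells and 100% = twice that signal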
HSP90 refold inh: blocks HSP90-mediated luciferase refolding in reticulocyte lysate; Rabbit reticulocyte lysate, luciferase refolding luminescence, 3 h; inhibition, % at 5.6 µM; 290,000 tested, 0.91% active;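 active = inhibition above the screen-wide mean plus 3 SD, computed separately per campaign, cut at about 16% in these data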;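 also: 0% = DMSO wells and 100% = 60 µM geldanamycin wells; inhibitors lower the luminescence because luciferase stays unfolded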
TROY NFkB inh: TROY signaling inhibition; Q293 LMP1-TROYcd NF-kB luciferase reporter, 4 h; 360,000 tested, 0.98% active; inhibition, % at 10 µM;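 active = compounds whose plate-normalised and pattern-corrected inhibition of the luciferase reporter signal at the single screening dose is 50% or more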
HSF1 inh: HSF1 inhibition. NIH3T3-HGL HSE-luciferase, MG132-induced, luminescence 8 h; hits give low values. AID 2098. 300,000 tested, 0.77% active. activity change, negative = inhibition, % at 7.5 µM (by protocol);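 active = more than half of replicate wells show activity change below -50%, luminescence cut by over half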;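 also: luciferase reports HSF-1 transcriptional activity via heat shock element; 0% = median of DMSO wells and -100% = zero luminescence signal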
LMP1 NFkB inh: Epstein-Barr LMP1 NF-kappaB reporter inhibition. LMP1-induced NF-kappaB luciferase reporter cells, luminescence. inhibition, % at 12.5 µM. 350,000 tested, 0.69% active. AID 504558; in the data active = inhibition above about 41%;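 also: 0% = neutral control wells and 100% = reference inhibitor control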
TWEAK Fn14 block: TWEAK-Fn14 signaling inhibition | TWEAK-stimulated Fn14 reporter cells, luciferase luminescence, 8 h | inhibition, % at 10 µM | 360,000 tested, 2% active | AID 1159606; in the data active = inhibition above about 50%
The depositor's hits bear a star; nt = not tested or not shown; ! = not active in a repeat.

SMILES	HSF-1 act	HSP90 refold inh	TROY NFkB inh	HSF1 inh	LMP1 NFkB inh	TWEAK Fn14 block
COc1cccc(NC(=O)COC(=O)c2c3c(nc4ccccc24)CCC(C)C3)c1 (stereo not given)	-6.2	3.7	35.6	-6.3	22.0	57.4*
COC(=O)Nc1cc([N+](=O)[O-])ccc1OC	5.5	7.7	-27.4	7.2	14.5	1.1
CN1C(=O)C(CCC(N)=O)NC1=S (stereo not given)	-2.0	0.8	-3.2	-6.6	-10.2	16.6
COc1ccc(N/C(N)=N/c2nc(C)cc(=O)[nH]2)cc1	-12.9	-2.3	-7.2	-8.5	85.7*	-9.6
CCOc1cc(/C=N/NC(=O)c2cc(-c3cccc(OC)c3)nc3ccccc23)ccc1O	4.8	nt	57.7*	-2.8	nt	78.1*
CNC(=O)/C(C#N)=C/c1c(N2CC(C)OC(C)C2)nc2ccccn2c1=O (stereo not given)	4.6	-3.0	-0.5	-0.2	1.5	2.9
COc1cc(OC)c(N(C)S(=O)(=O)c2cccc(C(=O)Nc3nnc(C4CC4)s3)c2)cc1Cl	130.9*	2.9	-5.0	73.3	-6.6	-15.9
CC(C)(C)OC(=O)NCCCCCNC(=O)c1[nH]cnc1C(=O)N[C@@H](CCCCNC(=O)OC(C)(C)C)C(=O)OC(C)(C)C	-22.9	7.7	10.3	-10.2	-1.6	16.0
CCOC(=O)[C@]12CCCC=C1N(Cc1cccc3ccccc13)C(=O)[C@H](CC(=O)N1CCCC1)C2	nt	nt	-16.1	nt	nt	-4.7
COC(=O)c1c(-c2cccs2)csc1NC(=O)CN1CCOCC1	3.5	2.8	66.6*	7.4	-33.1	21.1
CCCN(C)C[C@@H]1Oc2ncc(Br)cc2C(=O)N([C@@H](C)CO)C[C@H]1C	nt	nt	-8.1	nt	-3.9	-7.9
COCc1cc(CN2CCN(CCc3ccccc3)C(CCO)C2)ccc1OC (stereo not given)	190.3*	2.1	9.8	155.5	5.6	2.5
CCc1cc2c(N3CCN(c4ccccc4)CC3)ncnc2s1	4.4	0.7	20.1	4.2	44.5*	60.5*
O=C(COC(=O)CCS(=O)(=O)c1ccccc1)NNC(=O)c1ccc([N+](=O)[O-])cc1	nt	nt	2.4	nt	7.6	10.0
CC(C)c1nnc(NC(=O)c2ccc(N3C(=O)CCC3=O)cc2)s1	-42.0	-0.3	-15.6	-30.2	85.5*	-21.1
C/C(=N\O)c1ccc2[nH]ccc2c1	19.0	0.5	-27.7	8.7	-21.0	-12.2
C[C@@H]1CN([C@H](C)CO)C(=O)c2c(c3ccccc3n2C)-c2ccccc2CO[C@H]1CN(C)Cc1ccc(Oc2ccccc2)cc1	nt	nt	-3.3	nt	7.3	18.4
Cc1ccsc1CNc1ncnc2ccc(-c3c(C)noc3C)cc12	nt	nt	44.0	nt	11.7	81.0*
C#CCn1c(=NC(=O)c2ccc(S(=O)(=O)N3CCCc4ccccc43)cc2)sc2cc(S(N)(=O)=O)ccc21	53.4*	2.2	6.5	5.6	-0.2	10.9
O=c1oc2c(O)c(O)cc3c(=O)oc4c(O)c(O)cc1c4c23	nt	6.0	14.8	nt	-3.0	88.2*
O=C(CSC(=O)c1ccccc1)Nc1ccccc1F	nt	nt	12.1	nt	-14.8	-11.0
CCOC(=O)c1ccc(CN2C(=O)c3ccccc3S2(=O)=O)cc1	14.3	-1.9	10.0	4.9	5.4	9.8
COCCNC(=O)C1(C)CCN(C(=O)c2cc(C(C)(C)C)nn2C)C1 (stereo not given)	nt	nt	-0.5	nt	nt	1.9
CCCc1nc2ccc(C)cn2c1Cc1cccc(Cl)c1	nt	nt	4.9	nt	nt	16.7
CCOC(=O)c1ccc(-c2ccc(/C=N/NC(=O)CN(c3cccc(C)c3)S(C)(=O)=O)o2)cc1	-8.1	7.0	-4.3	10.4	-31.7	7.0
SMILES	HSF-1 act	HSP90 refold inh	TROY NFkB inh	HSF1 inh	LMP1 NFkB inh	TWEAK Fn14 block
O=[N+]([O-])c1ccc(NS(=O)(=O)c2ccc(Cl)c(Cl)c2)cc1	nt	nt	54.7*	nt	nt	44.0
COc1ccc(OCC(=O)N2CCN(c3nnc(-c4ccc(C)cc4)c4ccccc34)CC2)cc1	19.7	1.3	58.7*	0.4	21.0	-2.0
O=C(Nc1ccc([N+](=O)[O-])cc1)C1C(c2ccccc2)=C1c1ccccc1	178.3*	-2.3	-15.4	165.2	-3.9	11.8
COc1ccc(N2C(=O)C(Cl)=C(NCc3ccccc3)C2=O)cc1	11.3	-3.0	-58.5	-2.1	65.1*	-1.2
CCc1nc2ccc(C(=O)NCCOc3ccc(OC)cc3)cn2c1N(C=O)Cc1ccc(OC)cc1	nt	nt	-11.3	nt	nt	6.7
OC[C@@H]1CN(Cc2cccs2)C[C@H](n2cnc3c(NCc4ccncc4)ncnc32)O1	nt	nt	-11.1	nt	nt	4.3
C/C(CC(=O)Nc1ccccn1)=N\NC(=O)C(=O)Nc1cccc(C)c1	-0.1	3.0	-1.7	2.5	1.9	5.7
O=C(Nc1nnc(-c2ccccc2)s1)c1cc(S(=O)(=O)N2CCOCC2)c(Cl)cc1Cl	-0.4	-1.9	61.4*	-10.2	-0.8	-55.0
CCC(=O)NC(c1cc(Cl)c2cccnc2c1O)C1CC1 (stereo not given)	nt	nt	4.4	nt	40.3*	17.1
CC(=O)Oc1ccccc1C(=O)C=Cc1cccc([N+](=O)[O-])c1	nt	nt	19.6	nt	18.4	82.6*
Cc1cc(C)nc(NC(=O)c2ccc(C)c([N+](=O)[O-])c2)n1	-80.7	-4.6	-8.1	-72.0*	-201.7	-13.6
COc1ccc(CC(C)NCC(O)c2ccc(O)c(NC=O)c2)cc1 (stereo not given)	nt	nt	3.0	nt	61.1*!	-40.8
Cc1ccsc1/C=N/NC(=O)CO	5.7	3.4	-66.3	-6.8	-7.7	-16.5
CCC(Oc1ccccc1)C(=O)NC1CCSC1=O (stereo not given)	5.5	0.6	-2.7	-0.3	65.7*	-4.0
Cc1nn(-c2ccccc2)c(N)c1-c1ccccc1	23.1	1.9	-63.3	9.4	8.2	-5.2
Cn1nnc2c[n+](CC(=O)c3ccc4ccccc4c3)cc(Br)c21	92.7*	2.9	21.8	40.8	-0.1	12.2
CC(C)(C)c1ccccc1NC(=O)Nc1nc(C(N)Cc2ccc(F)cc2)cs1 (stereo not given)	nt	nt	5.4	nt	nt	3.7
CC(Oc1ccccc1F)C(=O)NNC(=O)Cc1ccc(S(=O)(=O)N2CCOCC2)s1 (stereo not given)	nt	nt	-7.6	nt	-7.3	14.1
O=C(N/N=C1/C(=O)c2cccc3cccc1c23)c1ccc(Cl)cc1	7.6	0.0	-36.2	-1.1	4.4	106.0*
CCCCN(C(C)=O)c1c(CC)nc2ccc(C(=O)NCCOc3ccc(OC)cc3)cn12	nt	nt	6.0	nt	nt	-15.4
COc1cc(CNc2ncnc3c2[nH]c2ccc(C)cc23)cc(OC)c1	48.9	0.3	50.5*	13.7	28.2	23.9
COc1cccc(-c2ccc3ncnc(NCc4cccs4)c3c2)c1	nt	nt	43.9	nt	3.8	68.8*
C(=C\c1ccccc1)/CN1CCN(C(c2nnnn2-c2ccc3c(c2)OCCO3)C2CC2)CC1 (stereo not given)	nt	nt	21.8	nt	nt	57.6*
Cc1cc(C)cc(N(CC(=O)Nc2ccc(Br)cc2)S(=O)(=O)c2c(C)[nH]c(=O)[nH]c2=O)c1	-71.3	-1.0	-16.9	-63.0*	-17.2	14.6
CN(C)CCCNC(=O)c1ccc(-c2cc3nc(NCc4cccnc4)n(C)c(=O)c3s2)cc1	nt	nt	5.4	nt	nt	-8.2
